Here are results for 107 sequences from PubChem BioAssay AID1508600 (Functional Genomics Laboratory (NCATS/FGL), 2020).

Screen size: about 53,000 sequences; about 3,700 (7%) were called active. This is one part of a sample in which actives are shown more often than they occur. A number with no mark means an inactive call.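 How the source made its calls: active means gene knockdowns whose robust z-score for IL-1 alpha signal is at least 2 or at most -2, so actives lie on both sides; inactive means the rest.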

A short description of the experiment: Components of the Cytosolic LPS Sensing Pathway: Gene Identification via Genome-wide siRNA Screen.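 Further: robust z of the log signal after scaling to non-targeting control siRNA wells of the plate.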 The conditions noted are these: RAW264.7 macrophages, IL-1a HTRF, actives lie on both sides, screened at 100 nM (by protocol), cells primed 5 h with Pam3CSK4 first. The procedure, abridged:
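RAW264.7 mouse macrophages reverse-transfected with single siRNAs (100 nM final) for 48h, primed with Pam3CSK4 for 5 hours, then transfected with LipidA for 24 hour. Supernatant IL-1a read by HTRF; values normalized to negative-control median, log-transformed robust z-scores.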
For the sequence GCUCUAUUUGACCACCUCATT against Gdpd1, the z-score was -0.898.

Take GGACUUUGACCCGUACUAUTT against Scn8a: the z-score is 0.951.

Consider GCUGUUUUGUCUCCAGCCCTT against Zbtb20, for which the z-score is -0.118.

Regarding GCAUAAGCCUAAAAAUUCUTT against Ptprd, the z-score was 0.43.

Regarding CCAGCAGUAAACUGGAAAUTT against Arhgap25, the z-score is -1.53.

Turning to GGCCUGCUACUUUUGAUGCTT against Olfr166, the z-score was 0.0524.

In the case of GGCAUAGAAGAGAUGACAGTT against Fabp7, the z-score is -2.18 (active).

Turning to GGAUUUGCCUACACAUAUGTT against Nqo1, the z-score is 0.362.

Regarding GCAUCUCACUCGUAAAGGUTT against Tmprss11f, the z-score is -0.555.

As for GGAGAACUAUUCAGAAACUTT against Btbd11, the z-score was -0.0178.

For the sequence GGAGUAUGAUUCAGAAAUGTT against Scn11a, the z-score is -0.607.

Turning to GGAGAUCCAAGAGAAAUUUTT against Csf3r, the z-score is 1.18.

For the sequence GGGUUAUGAAGAAGCUCCUTT against Olfr1262, the z-score was -1.52.

For the sequence GGAAGAAUGUAGGAGGAAGTT against Sln, the z-score was 0.246.

For GGUUCAGUGCUUUGUGUUCTT against Il2rg, the z-score is -0.541.

On to GGUAUUGUGGCCAGUAUUUTT against Ptdss2, for which the z-score is 0.185.

In the case of GGACUAGCAGUAAUAAAAGTT against Zdhhc9, the z-score was -2.37 (active).

Turning to GGACUGUACAGUGGCAUUATT against Cd70, the z-score was -1.69.

On to GGAUUCUAUGACAAAGACATT against Ddx3x, for which the z-score was 1.84.

For the sequence GCCACAGAGCUAGACUGUCTT against Wdr86, the z-score was 0.241.

In the case of CGGAUUACAAACCAUAAAATT against Mex3b, the z-score was -0.497.

Consider GGUUUAACUAGAAUUUGGUTT against Cyp2ab1, for which the z-score is 1.75.

On to GGCCUGCUUUGUUCUGAAUTT against Olfr846, for which the z-score is -2.53 (active).

Turning to GGUAUGCUAACAGAACACGTT against Nr1h4, the z-score is 3.15 (active).

In the case of GGUAGAACAACAGAACAAUTT against Myo5b, the z-score is 2.9 (active).

As for GGAUGUGUCUCACUUCUUGTT against Th, the z-score is -1.5.

In the case of GCUAACCCUCGUUUAGAAGTT against Apol9b, the z-score is 0.529.

As to GCAUUUCGCCUCUUUCAUATT against Elac1, the z-score is -0.405.

For GGUGAUGUUUUAUGGCAGGTT against Olfr1335, the z-score is 0.329.

For the sequence CGGAUAUGAGAUGAGAAUGTT against Morn4, the z-score is -2.4 (active).

Consider “GCUCAGGAAUUUGACACCATT against Adgrl3”, for which the z-score is -1.33.

As to GUACGAAGACUUCUCUAGUTT against Ankrd33b, the z-score is 0.101.

GCAAUAGUGAGCACGCCAGTT against Col18a1: the z-score is 0.307.

As to GGGAAGGCUGAAUGACUGCTT against Vamp5, the z-score is 0.257.

Take GGUUAUUAAGGAUAAACUGTT against Cops5: the z-score is 2.28 (active).

Turning to GGCUAAUGAAGCACGCAGATT against Tspan33, the z-score was 0.264.

With GGCACCUCUGCUUUUAAAGTT against Mrm2, the z-score is 0.926.

Turning to CGUGUCAGAACUCGAUCUUTT against Tbcel, the z-score is -0.549.

For GGAGAGACCAGAAUGGUAUTT against Fbxw21, the z-score is -1.12.

Regarding CCGGGACAUAGAGGAAAUUTT against Cabp1, the z-score is -0.113.

As for GCACUCGAAUUUCUUUACUTT against Slc23a2, the z-score was 2.22 (active).

On to GCUGGAAUGCAAGGGCUUCTT against Gchfr, for which the z-score was 1.45.

GCCACUUAAUGUCACUUUATT against Bag2: the z-score is 0.652.

In the case of GGAAUUUCUUCAGGACACUTT against Procr, the z-score was 0.278.

GCUAGCAGAGAUACAAUGUTT against Rasal3: the z-score is 3 (active).

Consider GCAGUUACAGGAAAUCGAGTT against Cdr2, for which the z-score was -0.746.

In the case of CCAGGACAAUAACUCUGAGTT against Aatk, the z-score was -1.28.

Regarding GGACAGUAUGAAUUUGAAUTT against Lcp1, the z-score was 2.44 (active).

Regarding CGUGGUCGUGAGAUGUUUGTT against Chid1, the z-score was 1.35.

As for CCCUCCGAAAAUUUUUCUGTT against Defb14, the z-score is -0.363.

Regarding GCAGUCAUUCAAGGUUCCUTT against Hmces, the z-score is -0.231.

As to GGAUCCGAACAUCCUCAGGTT against Hr, the z-score is -2.22 (active).

GGAGUCACCAGACUUGUGUTT against Svs3b: the z-score is 0.637.

For GGAGGUGGAUCAAAUGGCATT against Gnrh1, the z-score was -0.667.

On to GCUCUAUGGAUCCUUGGAGTT against Zfp574, for which the z-score was 0.772.

Turning to CCAUGGACUUUCUCGAAGATT against Ceacam11, the z-score is 0.612.

Turning to GGUAUUUGUGCCAAUUGCCTT against Ccr6, the z-score is -0.302.

GGUGACUAGAAAAAUGGAUTT against Cd1d1: the z-score is 0.528.

As to CCCAACUCGGUUUUUUUCUTT against Olfr1037, the z-score was 0.827.

For GGCUCAAUAAUGUUUUCAATT against Smpd3, the z-score is 3.18 (active).

Regarding GGAGCUUGCCAUAUUCCUCTT against Leprotl1, the z-score was 0.915.

On to GCACUUCUACCGGAAAGUUTT against Mad2l1bp, for which the z-score is -0.761.

For GCUGUUACCCUUAUGCAGCTT against Supt7l, the z-score was 0.486.

Turning to GGAAAAUCAAGACCUAUGGTT against Obox6, the z-score is -1.37.

Turning to GGAACAAAUCCUGGAACUGTT against Zfp449, the z-score is 1.15.

Take CGAGUUUGUAAUGAUGCUATT against Cabp4: the z-score was 2.51 (active).

In the case of GGAUGUAACAUUUCUUCAATT against Rmi1, the z-score is 0.567.

On to GCACCCAUAUCAACGAGGUTT against Olfr924, for which the z-score is 0.484.

As to GGCAAAUGUGGCCGUGUUUTT against Ccne1, the z-score is 0.175.

As to GCUUAGACAACGACAUUUCTT against Mcoln3, the z-score was 2.04 (active).

For the sequence “GUGCAAACGGCAAACAUUCTT against 1700001G17Rik”, the z-score was 1.89.

On to GCCCACUCACACCUAUUCUTT against Olfr1388, for which the z-score is 0.406.

As to GCGGAUCUGCUUUUUGCACTT against Ttc14, the z-score was -0.105.

GCACUUGCUUCAAGUAAUATT against Ankrd52: the z-score is -0.0516.

Turning to GGACUACUCCAGAAAGCUUTT against Wdfy3, the z-score is -0.0605.

Consider GGACUUCAUGGCUAGUUUCTT against B4galt4, for which the z-score is -0.14.

GAUAUGUGUACACUUCUGCTT against Vmn1r218: the z-score is -2.08 (active).

With GGUUUUUAACCAAACAUGATT against Actr3, the z-score was -0.784.

As to CCCUCAAAACCUAUGCCUUTT against Ugt1a2, the z-score is 0.715.

Turning to GGCCAUCAGUGUGGAAUGUTT against BC004004, the z-score is -0.19.

GCAUCAGAGGGAUUUCACUTT against Slc35d3: the z-score was -2.68 (active).

Turning to CCUCCUUUGGACAACGGGUTT against Cyp7a1, the z-score is -1.34.

On to GGUGGAGUUAACGAGAAACTT against Ccn1, for which the z-score is 0.69.

As for GGUGUCCAGUUCAUCCAGGTT against Vxn, the z-score was 1.15.

Regarding “GGAGCAGAAAGAAAUUUCCTT against Gpa33”, the z-score is 0.48.

In the case of CGGAUUUUGAAGUACACCGTT against Alg8, the z-score is 0.207.

In the case of GGAUGAAGAUGGAGAUCUUTT against Tfg, the z-score was 2.14 (active).

With GUCAUCUUGUUCCAUCUGATT against Olfr1269, the z-score is -1.12.

In the case of GCUGCAUCGAAAAACUCAGTT against Mycbp2, the z-score was -0.564.

For GCUUGGACCAUAAAUACUGTT against Senp5, the z-score is 0.051.

In the case of GGAGGAUUGUCCACAUGGATT against Ccl27a, the z-score is 4.32 (active).

Turning to CGAUACUGUGCAAAGAAUCTT against Nepro, the z-score was 0.231.

In the case of GCUAAUAGUCAUUAAACUGTT against Zfp2, the z-score is 1.76.

Consider GGACCUGCUCUUGGUCAUUTT against Fam118a, for which the z-score is 0.461.

In the case of GGAGUGACAAAAAUGUCGGTT against Snx13, the z-score is -0.56.

For “GGAAUCAUCUUCAUUGACCTT against Agpat1”, the z-score was 0.0827.

Take GCCUGAGUUAUGUUUAAAGTT against Pgam5: the z-score was 0.00362.

For the sequence GGUGUACCAAGUGUUUUCATT against Faf2, the z-score is 3.08 (active).

As for GGUCAAGAUCCGAAGCUACTT against Cntn2, the z-score is -0.749.

Turning to GGAGGUGGAAUCUUUCCCUTT against Aplp1, the z-score is -1.68.

As to GGAGAUGCCAGAGGUCAAATT against Gzmk, the z-score is 2.08 (active).

As to CCUGCUCAGGACGACUUUUTT against Defa20, the z-score was -1.63.

As to GCUUUAUGGAUCUACCAAATT against Fbxl3, the z-score is 1.81.

Regarding GGAUGUGAUCCUACUGACATT against Tmem208, the z-score was 0.793.

Turning to GCAGAUCGCAAAAGAUCCUTT against Nppa, the z-score is 0.69.

For GCACCCAAACUUAAAAUAGTT against Spink10, the z-score was -0.69.

As to GGUUCUAUAGGGCUCCGAATT against Tmem179b, the z-score was 4.23 (active).
